Test results from publication PMC7862700, “An all-to-all approach to the identification of sequence-specific readers for epigenetic DNA modifications on cytosine”.

Legend:
Test in all cases: DAPPL (digital affinity profiling via proximity ligation, sequencing); 10 mM Tris-HCl pH 7.5, 50 mM NaCl, 1 mM DTT, 4% glycerol, room temperature, 30 min; GST-TFs on glutathione beads, 16-mer random dsDNA library, 0.1% formaldehyde crosslink after washing; high values mean tight binding
FLI1 = biological target: T1, FLI1 (Homo sapiens, UniProt Q01543 1-452); conditions: protein: recombinant; tags: N-terminal GST; dsDNA, one strand shown
T1 sequence: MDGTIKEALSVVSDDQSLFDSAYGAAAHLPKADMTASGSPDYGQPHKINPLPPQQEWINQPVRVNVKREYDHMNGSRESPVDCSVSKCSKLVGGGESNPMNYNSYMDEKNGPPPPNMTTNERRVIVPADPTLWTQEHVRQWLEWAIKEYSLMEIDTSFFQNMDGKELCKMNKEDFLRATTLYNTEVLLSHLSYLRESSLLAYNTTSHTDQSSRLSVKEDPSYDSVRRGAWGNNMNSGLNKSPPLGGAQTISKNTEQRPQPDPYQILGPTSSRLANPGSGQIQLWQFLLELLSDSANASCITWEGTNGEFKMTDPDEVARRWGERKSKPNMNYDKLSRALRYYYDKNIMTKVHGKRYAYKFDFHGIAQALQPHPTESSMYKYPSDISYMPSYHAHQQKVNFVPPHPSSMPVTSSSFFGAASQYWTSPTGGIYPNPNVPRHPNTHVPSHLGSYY
Method in brief: (§1)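 In yeast, human transcription factors were expressed with a GST fusion, then pulled down on glutathione beads and given DNA barcodes. Pooled with a tag-only sample, they were exposed to 200 nmole of a 16-mer random double-stranded DNA library (Tris/NaCl/DTT/glycerol buffer, room temperature, 30 min), washed, crosslinked with 0.1% formaldehyde, proximity-ligated using BsaI/T4 ligase for 1 h at 37 °C, PCR-amplified and read on an Illumina NextSeq500. Each hexamer's frequency of reads for a factor, divided by the matching frequency for the tag-only sample, gives the binding signal.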

ELK1 = biological target: T2, ELK1 (Homo sapiens, UniProt P19419 1-428); conditions: protein: recombinant; tags: N-terminal GST; dsDNA, one strand shown
T2 sequence: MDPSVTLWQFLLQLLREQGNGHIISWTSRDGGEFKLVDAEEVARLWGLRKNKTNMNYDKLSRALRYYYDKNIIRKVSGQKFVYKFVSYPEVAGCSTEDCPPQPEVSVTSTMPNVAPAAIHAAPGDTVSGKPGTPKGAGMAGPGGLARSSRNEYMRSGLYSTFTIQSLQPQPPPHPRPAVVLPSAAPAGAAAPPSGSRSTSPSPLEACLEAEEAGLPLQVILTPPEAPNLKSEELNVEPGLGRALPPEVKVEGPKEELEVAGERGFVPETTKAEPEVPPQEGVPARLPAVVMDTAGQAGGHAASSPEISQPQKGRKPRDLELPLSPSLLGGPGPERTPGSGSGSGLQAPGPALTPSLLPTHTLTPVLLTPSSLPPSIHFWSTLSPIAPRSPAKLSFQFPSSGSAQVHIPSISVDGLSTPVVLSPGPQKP
Method in brief: as §1

GABPA = biological target: T3, GABPA (Homo sapiens, UniProt Q06546 1-454); conditions: protein: recombinant; tags: N-terminal GST; dsDNA, one strand shown
T3 sequence: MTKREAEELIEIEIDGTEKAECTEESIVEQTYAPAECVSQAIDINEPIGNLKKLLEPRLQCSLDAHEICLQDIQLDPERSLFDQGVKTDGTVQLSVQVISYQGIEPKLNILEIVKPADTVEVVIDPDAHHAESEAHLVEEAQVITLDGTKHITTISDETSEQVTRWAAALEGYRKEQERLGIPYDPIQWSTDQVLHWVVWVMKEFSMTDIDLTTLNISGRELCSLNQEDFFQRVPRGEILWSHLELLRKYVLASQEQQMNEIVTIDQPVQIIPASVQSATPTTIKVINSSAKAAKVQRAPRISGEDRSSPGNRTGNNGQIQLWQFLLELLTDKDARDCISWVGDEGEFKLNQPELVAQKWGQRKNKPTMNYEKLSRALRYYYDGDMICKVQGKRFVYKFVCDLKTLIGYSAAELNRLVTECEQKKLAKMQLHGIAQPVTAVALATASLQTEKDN
Method in brief: as §1

ERG = biological target: T4, ERG (Homo sapiens, UniProt P11308 1-479); conditions: protein: recombinant; tags: N-terminal GST; dsDNA, one strand shown
T4 sequence: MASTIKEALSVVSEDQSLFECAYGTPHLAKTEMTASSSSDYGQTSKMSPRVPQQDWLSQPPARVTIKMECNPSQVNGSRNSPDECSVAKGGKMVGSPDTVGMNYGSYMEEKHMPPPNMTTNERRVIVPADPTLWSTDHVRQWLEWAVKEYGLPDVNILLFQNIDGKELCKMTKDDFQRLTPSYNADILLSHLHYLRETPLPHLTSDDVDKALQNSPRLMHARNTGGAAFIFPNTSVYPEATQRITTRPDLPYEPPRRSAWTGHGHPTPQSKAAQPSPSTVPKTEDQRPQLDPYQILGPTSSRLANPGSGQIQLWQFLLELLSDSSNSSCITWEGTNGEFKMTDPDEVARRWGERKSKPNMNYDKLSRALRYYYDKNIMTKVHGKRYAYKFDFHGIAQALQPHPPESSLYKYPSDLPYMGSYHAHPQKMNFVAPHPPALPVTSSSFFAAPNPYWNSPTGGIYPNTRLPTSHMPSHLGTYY
Method in brief: as §1

ELF1 = ELF1 (Homo sapiens, UniProt P32519 1-619); conditions: protein: recombinant; tags: N-terminal GST; dsDNA, one strand shown
ELF1, sequence (P32519 whole entry): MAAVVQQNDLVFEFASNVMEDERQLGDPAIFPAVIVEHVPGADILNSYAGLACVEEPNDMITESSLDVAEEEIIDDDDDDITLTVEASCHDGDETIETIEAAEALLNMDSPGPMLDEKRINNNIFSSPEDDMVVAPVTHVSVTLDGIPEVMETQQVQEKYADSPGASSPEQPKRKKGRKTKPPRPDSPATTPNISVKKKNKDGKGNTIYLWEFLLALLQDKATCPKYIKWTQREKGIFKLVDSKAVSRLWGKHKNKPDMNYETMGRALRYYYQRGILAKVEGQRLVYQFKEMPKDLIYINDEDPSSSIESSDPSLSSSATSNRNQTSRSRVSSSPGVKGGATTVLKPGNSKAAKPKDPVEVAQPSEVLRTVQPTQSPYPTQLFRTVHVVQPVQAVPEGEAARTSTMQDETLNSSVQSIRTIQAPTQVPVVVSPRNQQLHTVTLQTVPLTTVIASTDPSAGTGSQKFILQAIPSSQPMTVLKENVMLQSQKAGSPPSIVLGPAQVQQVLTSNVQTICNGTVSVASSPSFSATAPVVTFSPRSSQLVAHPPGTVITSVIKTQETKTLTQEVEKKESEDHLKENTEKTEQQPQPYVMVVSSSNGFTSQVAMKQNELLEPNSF
Method in brief: as §1

EHF = biological target: T5, EHF (Homo sapiens, UniProt Q9NZC4 1-300); conditions: protein: recombinant; tags: N-terminal GST; dsDNA, one strand shown
T5 sequence: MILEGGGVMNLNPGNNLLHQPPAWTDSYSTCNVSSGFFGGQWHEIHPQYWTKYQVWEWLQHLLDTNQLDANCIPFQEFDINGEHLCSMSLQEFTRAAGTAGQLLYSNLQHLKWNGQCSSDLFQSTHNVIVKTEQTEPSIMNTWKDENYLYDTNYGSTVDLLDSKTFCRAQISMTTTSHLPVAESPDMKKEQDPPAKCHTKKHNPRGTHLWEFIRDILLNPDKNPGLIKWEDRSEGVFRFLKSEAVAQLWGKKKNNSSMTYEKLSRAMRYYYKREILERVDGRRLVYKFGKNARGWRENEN
Method in brief: as §1

SPI1 = SPI1 (Homo sapiens, UniProt P17947 1-270); conditions: protein: recombinant; tags: N-terminal GST; dsDNA, one strand shown
Method in brief: as §1

SPIB = SPIB (Homo sapiens, UniProt Q01892 1-262); conditions: protein: recombinant; tags: N-terminal GST; dsDNA, one strand shown
SPIB, sequence (Q01892 whole entry): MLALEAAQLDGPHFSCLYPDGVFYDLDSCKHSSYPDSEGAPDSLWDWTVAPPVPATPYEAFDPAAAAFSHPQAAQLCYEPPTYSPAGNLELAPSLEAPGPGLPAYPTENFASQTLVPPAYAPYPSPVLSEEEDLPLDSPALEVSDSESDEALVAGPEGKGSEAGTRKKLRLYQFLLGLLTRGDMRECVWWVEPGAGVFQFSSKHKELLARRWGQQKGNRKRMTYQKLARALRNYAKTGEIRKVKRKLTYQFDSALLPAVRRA
Method in brief: as §1

ELK3 = biological target: T6, ELK3 (Homo sapiens, UniProt P41970 1-407); conditions: protein: recombinant; tags: N-terminal GST; dsDNA, one strand shown
T6 sequence: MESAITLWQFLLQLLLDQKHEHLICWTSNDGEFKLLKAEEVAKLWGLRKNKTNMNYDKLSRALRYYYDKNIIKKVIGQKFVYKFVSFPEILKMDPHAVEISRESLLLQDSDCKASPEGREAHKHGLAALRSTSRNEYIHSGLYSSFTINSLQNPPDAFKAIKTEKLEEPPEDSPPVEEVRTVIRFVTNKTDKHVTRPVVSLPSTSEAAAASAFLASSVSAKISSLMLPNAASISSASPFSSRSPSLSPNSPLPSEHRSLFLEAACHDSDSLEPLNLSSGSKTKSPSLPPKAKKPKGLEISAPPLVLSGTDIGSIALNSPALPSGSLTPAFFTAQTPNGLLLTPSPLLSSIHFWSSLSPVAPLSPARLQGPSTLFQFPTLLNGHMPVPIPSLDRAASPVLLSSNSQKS
Method in brief: as §1

FEV = biological target: T7, FEV (Homo sapiens, UniProt Q99581 1-238); conditions: protein: recombinant; tags: N-terminal GST; dsDNA, one strand shown
T7 sequence: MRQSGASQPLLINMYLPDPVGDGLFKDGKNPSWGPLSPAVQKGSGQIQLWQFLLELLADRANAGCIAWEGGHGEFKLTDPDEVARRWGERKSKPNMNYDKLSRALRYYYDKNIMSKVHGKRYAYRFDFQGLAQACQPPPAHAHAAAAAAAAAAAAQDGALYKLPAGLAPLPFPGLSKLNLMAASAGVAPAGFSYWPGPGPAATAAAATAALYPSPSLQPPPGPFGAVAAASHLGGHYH
Method in brief: as §1

ETV5 = ETV5 (Homo sapiens, UniProt P41161 1-510); conditions: protein: recombinant; tags: N-terminal GST; dsDNA, one strand shown
ETV5, sequence (P41161 whole entry): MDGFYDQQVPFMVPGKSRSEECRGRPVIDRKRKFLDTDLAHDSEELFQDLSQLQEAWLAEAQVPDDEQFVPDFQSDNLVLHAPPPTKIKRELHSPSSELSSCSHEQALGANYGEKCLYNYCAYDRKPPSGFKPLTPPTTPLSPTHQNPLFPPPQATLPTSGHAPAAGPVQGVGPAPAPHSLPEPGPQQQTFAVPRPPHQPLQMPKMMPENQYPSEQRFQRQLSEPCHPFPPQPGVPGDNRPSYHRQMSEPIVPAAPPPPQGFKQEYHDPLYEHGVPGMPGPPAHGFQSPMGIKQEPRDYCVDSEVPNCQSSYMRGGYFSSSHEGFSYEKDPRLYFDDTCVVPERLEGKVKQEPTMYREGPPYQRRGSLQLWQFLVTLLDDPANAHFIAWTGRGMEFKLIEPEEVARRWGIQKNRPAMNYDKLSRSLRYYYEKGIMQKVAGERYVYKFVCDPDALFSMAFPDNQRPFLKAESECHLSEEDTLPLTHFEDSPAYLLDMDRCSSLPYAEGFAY
Method in brief: as §1

HSF1 = HSF1 (Homo sapiens, UniProt Q00613 1-529); conditions: protein: recombinant; tags: N-terminal GST; chain copies: 3; dsDNA, one strand shown
HSF1, sequence (Q00613 whole entry): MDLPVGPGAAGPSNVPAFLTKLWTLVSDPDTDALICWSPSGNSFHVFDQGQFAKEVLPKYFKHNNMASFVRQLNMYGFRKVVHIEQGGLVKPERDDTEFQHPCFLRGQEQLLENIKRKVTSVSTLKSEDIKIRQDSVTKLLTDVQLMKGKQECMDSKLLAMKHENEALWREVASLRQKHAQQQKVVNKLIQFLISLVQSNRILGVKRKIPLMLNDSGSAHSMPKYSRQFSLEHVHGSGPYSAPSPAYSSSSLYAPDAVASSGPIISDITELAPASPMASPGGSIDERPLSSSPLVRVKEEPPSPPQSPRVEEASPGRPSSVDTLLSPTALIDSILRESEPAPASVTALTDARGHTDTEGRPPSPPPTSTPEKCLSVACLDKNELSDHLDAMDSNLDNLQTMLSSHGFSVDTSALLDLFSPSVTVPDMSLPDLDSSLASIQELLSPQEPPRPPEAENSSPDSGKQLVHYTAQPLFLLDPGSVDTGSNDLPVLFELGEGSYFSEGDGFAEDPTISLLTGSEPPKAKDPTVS
Method in brief: as §1

SPIC = biological target: T8, SPIC (Homo sapiens, UniProt Q8N5J4 1-248); conditions: protein: recombinant; tags: N-terminal GST; dsDNA, one strand shown
T8 sequence: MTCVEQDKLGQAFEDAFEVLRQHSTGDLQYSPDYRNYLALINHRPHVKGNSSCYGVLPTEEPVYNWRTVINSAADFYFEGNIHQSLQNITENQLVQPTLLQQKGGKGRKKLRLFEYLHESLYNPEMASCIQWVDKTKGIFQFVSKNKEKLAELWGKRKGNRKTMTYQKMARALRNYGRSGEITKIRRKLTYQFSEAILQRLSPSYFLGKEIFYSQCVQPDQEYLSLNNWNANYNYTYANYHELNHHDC
Method in brief: as §1

ELF4 = ELF4 (Homo sapiens, UniProt Q99607 1-663); conditions: protein: recombinant; tags: N-terminal GST; dsDNA, one strand shown
ELF4, sequence (Q99607 whole entry): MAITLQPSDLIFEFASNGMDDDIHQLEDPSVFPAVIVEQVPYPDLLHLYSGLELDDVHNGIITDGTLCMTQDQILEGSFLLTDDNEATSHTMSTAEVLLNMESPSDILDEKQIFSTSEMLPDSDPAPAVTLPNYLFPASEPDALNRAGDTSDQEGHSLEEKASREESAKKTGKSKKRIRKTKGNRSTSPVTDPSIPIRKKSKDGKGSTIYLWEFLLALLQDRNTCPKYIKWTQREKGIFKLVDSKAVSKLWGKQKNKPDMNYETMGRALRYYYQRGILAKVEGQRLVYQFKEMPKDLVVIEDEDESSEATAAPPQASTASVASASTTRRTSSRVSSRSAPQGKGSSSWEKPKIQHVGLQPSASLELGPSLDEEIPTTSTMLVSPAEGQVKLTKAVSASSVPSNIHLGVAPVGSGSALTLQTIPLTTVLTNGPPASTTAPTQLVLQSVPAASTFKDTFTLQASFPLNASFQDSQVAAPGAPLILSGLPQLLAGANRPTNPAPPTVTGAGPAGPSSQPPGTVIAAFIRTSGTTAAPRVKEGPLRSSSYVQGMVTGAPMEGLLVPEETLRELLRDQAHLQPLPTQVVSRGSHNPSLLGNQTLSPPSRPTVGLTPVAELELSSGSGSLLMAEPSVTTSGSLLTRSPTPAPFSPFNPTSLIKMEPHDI
Method in brief: as §1

ELK4 = biological target: T9, ELK4 (Homo sapiens, UniProt P28324-2 1-405); conditions: protein: recombinant; tags: N-terminal GST; dsDNA, one strand shown
T9 sequence: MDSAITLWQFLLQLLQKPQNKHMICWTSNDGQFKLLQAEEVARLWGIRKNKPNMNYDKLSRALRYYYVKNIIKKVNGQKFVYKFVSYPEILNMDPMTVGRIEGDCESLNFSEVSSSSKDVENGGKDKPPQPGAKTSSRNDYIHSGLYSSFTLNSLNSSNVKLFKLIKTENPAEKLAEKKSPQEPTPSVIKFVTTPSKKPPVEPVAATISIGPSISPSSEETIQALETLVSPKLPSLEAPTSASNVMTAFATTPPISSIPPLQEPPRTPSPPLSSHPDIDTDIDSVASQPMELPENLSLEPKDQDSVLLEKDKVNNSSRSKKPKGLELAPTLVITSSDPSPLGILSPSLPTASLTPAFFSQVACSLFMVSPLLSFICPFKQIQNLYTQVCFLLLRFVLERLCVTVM
Method in brief: as §1

ETV2 = biological target: T10, ETV2 (Homo sapiens, UniProt O00321 1-342); conditions: protein: recombinant; tags: N-terminal GST; dsDNA, one strand shown
T10 sequence: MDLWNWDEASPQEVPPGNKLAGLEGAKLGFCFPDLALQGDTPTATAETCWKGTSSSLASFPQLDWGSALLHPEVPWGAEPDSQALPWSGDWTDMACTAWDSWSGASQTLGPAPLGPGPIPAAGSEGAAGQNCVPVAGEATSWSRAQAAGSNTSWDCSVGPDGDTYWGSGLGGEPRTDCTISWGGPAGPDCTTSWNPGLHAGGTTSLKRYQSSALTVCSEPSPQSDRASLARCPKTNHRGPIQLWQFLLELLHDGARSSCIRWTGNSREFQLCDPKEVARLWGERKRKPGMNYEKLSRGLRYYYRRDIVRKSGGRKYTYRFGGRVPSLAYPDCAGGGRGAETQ
Method in brief: as §1

ELF3 = biological target: T11, ELF3 (Homo sapiens, UniProt P78545 1-371); conditions: protein: recombinant; tags: N-terminal GST; dsDNA, one strand shown
T11 sequence: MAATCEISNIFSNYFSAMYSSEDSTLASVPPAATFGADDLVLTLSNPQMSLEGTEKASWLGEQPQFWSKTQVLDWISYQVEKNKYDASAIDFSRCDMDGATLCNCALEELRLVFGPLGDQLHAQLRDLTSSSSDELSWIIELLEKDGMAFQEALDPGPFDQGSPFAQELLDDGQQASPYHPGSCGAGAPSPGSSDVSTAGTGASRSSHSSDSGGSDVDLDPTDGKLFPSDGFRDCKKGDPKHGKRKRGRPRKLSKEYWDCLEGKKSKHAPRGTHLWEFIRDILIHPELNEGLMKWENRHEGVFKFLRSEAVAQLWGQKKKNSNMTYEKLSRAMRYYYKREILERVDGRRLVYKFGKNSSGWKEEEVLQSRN
Method in brief: as §1

CRX = CRX (Homo sapiens, UniProt O43186 1-299); conditions: protein: recombinant; tags: N-terminal GST; dsDNA, one strand shown
CRX, sequence (O43186 whole entry): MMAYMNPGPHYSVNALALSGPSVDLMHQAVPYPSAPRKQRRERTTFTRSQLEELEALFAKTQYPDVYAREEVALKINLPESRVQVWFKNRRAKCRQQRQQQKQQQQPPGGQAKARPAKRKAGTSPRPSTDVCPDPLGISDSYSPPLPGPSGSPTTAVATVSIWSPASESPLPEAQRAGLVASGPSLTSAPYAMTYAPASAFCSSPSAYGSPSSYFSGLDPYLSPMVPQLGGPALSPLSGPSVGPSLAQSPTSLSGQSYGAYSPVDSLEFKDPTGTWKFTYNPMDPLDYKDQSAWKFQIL
Method in brief: as §1

ETV1 = ETV1 (Homo sapiens, UniProt P50549 1-477); conditions: protein: recombinant; tags: N-terminal GST; dsDNA, one strand shown
ETV1, sequence (P50549 whole entry): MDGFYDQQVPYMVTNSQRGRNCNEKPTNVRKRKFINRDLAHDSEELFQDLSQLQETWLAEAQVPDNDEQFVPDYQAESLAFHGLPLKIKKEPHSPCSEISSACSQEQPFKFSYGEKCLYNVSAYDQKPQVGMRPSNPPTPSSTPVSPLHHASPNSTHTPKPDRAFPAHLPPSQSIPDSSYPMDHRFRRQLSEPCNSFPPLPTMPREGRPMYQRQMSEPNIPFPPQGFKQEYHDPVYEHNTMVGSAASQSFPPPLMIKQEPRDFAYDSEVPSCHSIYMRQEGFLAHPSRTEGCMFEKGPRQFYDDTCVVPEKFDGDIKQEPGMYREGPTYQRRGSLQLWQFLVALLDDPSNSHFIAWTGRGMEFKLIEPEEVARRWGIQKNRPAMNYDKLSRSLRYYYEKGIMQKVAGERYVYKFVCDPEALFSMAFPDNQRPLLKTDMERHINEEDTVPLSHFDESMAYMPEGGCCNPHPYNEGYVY
Method in brief: as §1

TAATAA was tested, and the binding signal (FLI1) was 1.17 fold enrichment (6-mer frequency, TF over GST control), the binding signal (ELK1) was 1.19 fold enrichment (6-mer frequency, TF over GST control) and the binding signal (GABPA) was 1.21 fold enrichment (6-mer frequency, TF over GST control). The binding signal (ERG) was 1.22 fold enrichment (6-mer frequency, TF over GST control), the binding signal (ELF1) was 1.16 fold enrichment (6-mer frequency, TF over GST control) and the binding signal (EHF) was 1.24 fold enrichment (6-mer frequency, TF over GST control). The binding signal (SPI1) was 1.09 fold enrichment (6-mer frequency, TF over GST control), the binding signal (SPIB) was 1.27 fold enrichment (6-mer frequency, TF over GST control) and the binding signal (ELK3) was 1.05 fold enrichment (6-mer frequency, TF over GST control). The binding signal (FEV) was 1.13 fold enrichment (6-mer frequency, TF over GST control), the binding signal (ETV5) was 1.22 fold enrichment (6-mer frequency, TF over GST control) and the binding signal (HSF1) was 1.76 fold enrichment (6-mer frequency, TF over GST control). For the same sequence, the binding signal (SPIC) was 1.17 fold enrichment (6-mer frequency, TF over GST control), the binding signal (ELF4) was 1.21 fold enrichment (6-mer frequency, TF over GST control) and the binding signal (ELK4) was 1.06 fold enrichment (6-mer frequency, TF over GST control). The binding signal (ETV2) was 1.17 fold enrichment (6-mer frequency, TF over GST control), the binding signal (ELF3) was 1.21 fold enrichment (6-mer frequency, TF over GST control) and the binding signal (CRX) was 2.43 fold enrichment (6-mer frequency, TF over GST control). The binding signal (ETV1) was 1.12 fold enrichment (6-mer frequency, TF over GST control).
